A number with no mark means an inactive call. Records with an inconclusive call do not appear. Entries that show only a call come without a potency. The source made the active and inactive calls. Calls follow the shape of the dose curve; as a rule, active = well fitted curve in the direction sought with a large enough effect in the repeat runs; inconclusive = weak or mixed curves; inactive = no such curve, though single readings can be large; an effect the other way counts as inactive or inconclusive.
Tests used:
[1] = A CellTox Green Cytotoxicity Assay to monitor cytotoxicity in HEK293 cells - 40 hour (AID 1224871); also: nearly all actives have a fitted effect of over 45% in size; also: potency is read from the fitted curve at half-maximal effect
In short: (§1)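 Cells (HEK293, 600/well) and dye reagent are dispensed together. After 5 h at 37 C, 23 nL compound is pinned in. Plates stay at 37 C for 40 h with fluorescence read at 0h, 8h, 16h, 24h, 32h and 40h.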

[2] = qHTS RealTime-Glo MT Cell Viability Assay in HepG2 cells - 8 hour (AID 1224873); also: nearly all actives have a fitted effect of over 55% in size
In short: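 HepG2 cells mixed with RealTime-Glo MT reagents (NanoLuc plus cell-permeant prosubstrate) were seeded at 600 cells/well, incubated 5 h at 37 C/5% CO2, then pinned with compounds in DMSO; nonlytic luminescence tracked viability during 40 h treatment.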

[3] = qHTS RealTime-Glo MT Cell Viability Assay in HEK293 cells - 40 hour (AID 1224874); conditions: RealTime-Glo luminescence; max response: hits give low values; also: nearly all actives have a fitted effect of over 50% in size; also: potency is read from the fitted curve at half-maximal effect
In short: (§2)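 Real-time viability in HEK293: signal arises when living cells convert a prosubstrate for NanoLuc in the medium, so luminescence tracks viable cell number. Compound (23 nL, DMSO) added 5 h post-seeding; kinetic reads at 0–40 h, 37 C.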

[4] = A CellTox Green Cytotoxicity Assay to monitor cytotoxicity in HEK293 cells - 24 hour (AID 1224875); also: series mostly up to about 77 µM; nearly all actives have a fitted effect of over 45% in size
In short: as §1

[5] = A CellTox Green Cytotoxicity Assay to monitor cytotoxicity in HepG2 cells - 16 hour (AID 1224876); also: nearly all actives have a fitted effect of over 45% in size
In short: (§3)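 Cells and non-lytic dye reagent are dispensed together (600 HepG2 cells/well) and incubated 5 h before DMSO compound transfer. Kinetic fluorescence is then recorded in the same wells during 40 h at 37 C.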

[6] = qHTS RealTime-Glo MT Cell Viability Assay in HepG2 cells - 32 hour (AID 1224877); also: nearly all actives have a fitted effect of over 55% in size
In short: (§4)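 Compound treatment began 5 h after plating HepG2 cells (600/well) with NanoLuc luciferase and prosubstrate. Plates stayed at 37 C for 40 h; luminescence was captured at six time points, 0 h through 40 h.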

[7] = A CellTox Green Cytotoxicity Assay to monitor cytotoxicity in HepG2 cells - 24 hour (AID 1224878); also: nearly all actives have a fitted effect of over 45% in size
In short: as §3

[8] = A CellTox Green Cytotoxicity Assay to monitor cytotoxicity in HepG2 cells - 40 hour (AID 1224879); also: nearly all actives have a fitted effect of over 40% in size; also: potency is read from the fitted curve at half-maximal effect
In short: as §3

[9] = qHTS RealTime-Glo MT Cell Viability Assay in HEK293 cells - 0 hour (AID 1224880)
In short: as §2

[10] = A CellTox Green Cytotoxicity Assay to monitor cytotoxicity in HEK293 cells - 32 hour (AID 1224881); also: nearly all actives have a fitted effect of over 40% in size; also: potency is read from the fitted curve at half-maximal effect
In short: as §1

[11] = A CellTox Green Cytotoxicity Assay to monitor cytotoxicity in HepG2 cells - 0 hour (AID 1224882); also: nearly all actives have a fitted effect of over 35% in size
In short: as §3

[12] = A CellTox Green Cytotoxicity Assay to monitor cytotoxicity in HepG2 cells - 32 hour (AID 1224883); also: nearly all actives have a fitted effect of over 50% in size; also: potency is read from the fitted curve at half-maximal effect
In short: as §3

[13] = A CellTox Green Cytotoxicity Assay to monitor cytotoxicity in HEK293 cells - 8 hour (AID 1224884); also: nearly all actives have a fitted effect of over 35% in size
In short: as §1

[14] = qHTS RealTime-Glo MT Cell Viability Assay in HepG2 cells - 16 hour (AID 1224885); also: nearly all actives have a fitted effect of over 50% in size
In short: as §4

[15] = qHTS RealTime-Glo MT Cell Viability Assay in HEK293 cells - 24 hour (AID 1224886); also: nearly all actives have a fitted effect of over 50% in size; also: potency is read from the fitted curve at half-maximal effect
In short: (§5)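 Quantitative high-throughput screen of the Tox21 10K library in HEK293: cells and RealTime-Glo reagents plated together, compound added at 5 h, luminescence monitored through 40 h at 37 C.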

[16] = A CellTox Green Cytotoxicity Assay to monitor cytotoxicity in HEK293 cells - 16 hour (AID 1224888); also: nearly all actives have a fitted effect of over 35% in size
In short: as §1

[17] = qHTS RealTime-Glo MT Cell Viability Assay in HepG2 cells - 0 hour (AID 1224889); also: nearly all actives have a fitted effect of over 50% in size
In short: as §4

[18] = qHTS RealTime-Glo MT Cell Viability Assay in HEK293 cells - 16 hour (AID 1224872)
In short: as §5

[19] = qHTS RealTime-Glo MT Cell Viability Assay in HEK293 cells - 8 hour (AID 1224887)
In short: as §2

[20] = A CellTox Green Cytotoxicity Assay to monitor cytotoxicity in HepG2 cells - 8 hour (AID 1224890); also: nearly all actives have a fitted effect of over 45% in size
In short: as §3

## CC[C@]12CCCN3CCc4c(n(c5ccccc45)C(=O)C1)[C@@H]32
[1]
  Potency: inactive
[2]
  Potency: inactive
[3]
  Potency: 4.25 µM (active)
[4]
  Potency: inactive
[5]
  Potency: inactive
[6]
  Potency: inactive
[7]
  Potency: inactive
[8]
  Potency: 6.74 µM (active)
[9]
  Potency: inactive
[10]
  Potency: inactive
[11]
  Potency: inactive
[12]
  Potency: 6.74 µM (active)
[13]
  Potency: inactive
[14]
  Potency: inactive
[15]
  Potency: 4.77 µM (active)
[16]
  Potency: inactive
[17]
  Potency: inactive

## Cc1ccc2c(ccc3ccccc32)c1
[1]
  Potency: inactive
[18]
  Potency: inactive
[2]
  Potency: inactive
[4]
  Potency: inactive
[5]
  Potency: inactive
[6]
  Potency: inactive
[7]
  Potency: inactive
[8]
  Potency: inactive
[9]
  Potency: inactive
[10]
  Potency: inactive
[11]
  Potency: inactive
[12]
  Potency: inactive
[13]
  Potency: inactive
[14]
  Potency: inactive
[15]
  Potency: inactive
[19]
  Potency: inactive
[16]
  Potency: inactive
[17]
  Potency: inactive
[20]
  Potency: inactive

## O=S1(=O)c2cccc3cccc(c23)N1CCCN1CCN(c2ccc(F)cc2)CC1
[1]
  Potency: inactive
[18]
  Potency: inactive
[2]
  Potency: inactive
[3]
  max response: -11.7%
[6]
  Potency: inactive
[9]
  Potency: inactive
[10]
  Potency: inactive
[12]
  Potency: inactive
[13]
  Potency: inactive
[14]
  Potency: inactive
[15]
  Potency: inactive
[19]
  Potency: inactive
[16]
  Potency: inactive
[17]
  Potency: inactive

## COc1cc(C(C)(C)C)c(O)c(C(C)(C)C)c1
[1]
  Potency: 43.6 µM (active)
[18]
  Potency: inactive
[2]
  Potency: inactive
[3]
  max response: 1.44%
[6]
  Potency: inactive
[9]
  Potency: inactive
[10]
  Potency: 43.6 µM (active)
[11]
  Potency: inactive
[13]
  Potency: inactive
[14]
  Potency: inactive
[15]
  Potency: inactive
[17]
  Potency: inactive

## Cn1sccc1=O
[1]
  Potency: inactive
[18]
  Potency: inactive
[2]
  Potency: inactive
[4]
  Potency: inactive
[5]
  Potency: inactive
[6]
  Potency: inactive
[7]
  Potency: inactive
[9]
  Potency: inactive
[10]
  Potency: inactive
[11]
  Potency: inactive
[13]
  Potency: inactive
[14]
  Potency: inactive
[15]
  Potency: inactive
[19]
  Potency: inactive
[16]
  Potency: inactive
[17]
  Potency: inactive
[20]
  Potency: inactive

## NCCCN(CCO)CCO
[1]
  Potency: inactive
[18]
  Potency: inactive
[2]
  Potency: inactive
[3]
  max response: -7.84%
[5]
  Potency: inactive
[6]
  Potency: inactive
[8]
  Potency: inactive
[9]
  Potency: inactive
[10]
  Potency: inactive
[11]
  Potency: inactive
[12]
  Potency: inactive
[13]
  Potency: inactive
[14]
  Potency: inactive
[15]
  Potency: inactive
[19]
  Potency: inactive
[16]
  Potency: inactive
[17]
  Potency: inactive
[20]
  Potency: inactive

## O=C(O)Cn1c(C(=O)Nc2nc(-c3ccccc3Cl)cs2)cc2ccccc21
[1]
  Potency: inactive
[18]
  Potency: inactive
[2]
  Potency: inactive
[3]
  max response: -2.19%
[5]
  Potency: inactive
[6]
  Potency: inactive
[7]
  Potency: inactive
[8]
  Potency: inactive
[10]
  Potency: inactive
[11]
  Potency: inactive
[12]
  Potency: inactive
[15]
  Potency: inactive
[19]
  Potency: inactive
[16]
  Potency: inactive
[20]
  Potency: inactive

## C=CC[N+]1([C@H]2C[C@H]3[C@@H]4CC[C@H]5C[C@H](OC(C)=O)[C@@H](N6CCCCC6)C[C@]5(C)[C@H]4CC[C@]3(C)[C@H]2OC(=O)CC)CCCCC1
[1]
  Potency: inactive
[18]
  Potency: inactive
[2]
  Potency: inactive
[3]
  max response: -20.7%
[5]
  Potency: inactive
[7]
  Potency: inactive
[8]
  Potency: inactive
[9]
  Potency: inactive
[10]
  Potency: inactive
[11]
  Potency: inactive
[12]
  Potency: inactive
[13]
  Potency: inactive
[15]
  Potency: inactive
[16]
  Potency: inactive
[17]
  Potency: inactive
[20]
  Potency: inactive

Reference: PubChem BioAssay (Tox21)
